Source: PubChem BioAssay (Tox21)
A number with no mark means an inactive call. Records with an inconclusive call do not appear. A call without a number means that no potency is given here. The source made the active and inactive calls. Unless noted, calls come from the whole dose curve; as a rule, active = well fitted curve in the direction sought with a large enough effect in the repeat runs; inconclusive = weak or mixed curves; inactive = no such curve, though single readings can be large; an effect the other way counts as inactive or inconclusive.

Columns and labels:
[1] = target: Nuclear receptor subfamily 1 group I member 2 (Homo sapiens) (UniProt O75469); experiment: CYP3A4 induction through human pregnane X receptor (PXR) by small molecules, qHTS assay (AID 1346984); note: nearly all actives have a fitted effect of over 40% in size
Summary of the method: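 DPX-2 cells (HepG2 co-transfected with PXR and CYP3A4 promoter-luciferase) treated with compounds 24 h at 37C; luciferin-IPA CYP3A4 substrate 3uM final added for 3 h, then One-Glo; luminescence read. qHTS format.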

[2] = target: Thyrotropin receptor (Homo sapiens) (UniProt P16473); experiment: qHTS assay to identify small molecule antagonists of the thyroid stimulating hormone receptor (TSHR) signaling pathway (AID 1259385; calls by dose curve; note: nearly all actives have a fitted effect of over 20% in size; note: potency is the fitted concentration of half-maximal effect)
Summary of the method: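 TSHR-HEK293 cells (800/well) plated 18 h, then compounds with Ro20-1724 and TSH at 1.5 ng/mL final, 30 min at room temperature. cAMP quantified by HTRF (cAMP-d2/anti-cAMP-cryptate, 1 h); 15 concentrations in triplicate.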

[3] = qHTS assay to identify small molecule agonists of the estrogen receptor alpha (ER-alpha) signaling pathway in the presence of an antagonist - cell viability counter screen (AID 1259386);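 note: cells exposed to compounds for 22 h at 37 °C before the viability read; nearly all actives have a fitted effect of over 30% in size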; note: potency is the fitted concentration of half-maximal effect
Summary of the method: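 VM7Luc4E2 cells (endogenous full-length ER-alpha, 4×ERE-luciferase) were held 5 days in phenol red-free medium with 10% charcoal-stripped FBS, plated, then given 10.0nM ICI-182,780 and compounds at 15 concentrations for 22hr at 37C; viability read by CellTiter-Fluor fluorescence.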

[4] = target: Progesterone receptor (Homo sapiens) (UniProt P06401); experiment: qHTS assay to identify small molecule agonists of the progesterone receptor (PR) signaling pathway (AID 1346784; calls by dose curve; note: nearly all actives have a fitted effect of over 30% in size)
Summary of the method: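 Reporter assay, GripTite PR-UAS-bla HEK 293T cells: 16 hr exposure to DMSO-dissolved compounds at 37C, 5% CO2, in steroid-depleted (2% charcoal-stripped FBS) medium; beta-lactamase measured by FRET fluorescence.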

[5] = target: Progesterone receptor (Homo sapiens) (UniProt P06401); experiment: qHTS assay to identify small molecule antagonists of the progesterone receptor (PR) signaling pathway (AID 1346795; active = well fitted inhibition curve with a large enough effect in the signal ratio in the repeat runs, not every such curve was filed as active; the % refers to the signal ratio; note: potency is the fitted concentration of half-maximal effect)
Summary of the method: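 Stimulus R5020 at 1 nM final; cells HEK293T PR-UAS-bla; medium with 2% charcoal-stripped FBS; compound exposure 16 hr at 37C, 5% CO2; detection by FRET beta-lactamase substrate, 2 hr, room temperature.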

[6] = qHTS assay to identify small molecule agonists of the TGF-beta/Smad signaling pathway - cell viability counter screen (AID 1346829); note: top concentration of the series differs between compounds; nearly all actives have a fitted effect of over 45% in size
Summary of the method: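 HEK 293T SBE-bla line, 5 hr compound exposure at 37 C, multiplexed CellTiter-Glo viability read by luminescence.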

[7] = qHTS assay to identify small molecule agonists of the TGF-beta/Smad signaling pathway (AID 1346859; active = well fitted activation curve with a large enough effect in the signal ratio in the repeat runs, not every such curve was filed as active; the % refers to the signal ratio; note: series mostly up to about 77 µM)
Summary of the method: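 Screening used HEK 293T SBE-bla cells at 4,000/well. Test agents: 5 hr, 37 C. Detection: FRET substrate, 2 hr RT, then excitation 405 nm with emissions at 460 and 530 nm.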

[8] = target: Thyrotropin-releasing hormone receptor (Homo sapiens) (UniProt P34981); experiment: qHTS assay to identify small molecule antagonists of the thyrotropin-releasing hormone receptor (TRHR) signaling pathway (AID 1346877; active = well fitted inhibition curve with a large enough effect in the repeat runs, not every such curve was filed as active; note: series mostly up to about 51 µM)
Summary of the method: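 TRHR-expressing HEK293 cells were seeded, cultured 18 h at 37 °C, then loaded with calcium dye for 2 h. Compounds were pre-incubated 5 min at room temperature before 1 nM TRH (final) was added, and kinetic fluorescence was recorded for 3 min.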

[9] = Human pregnane X receptor (PXR) small molecule agonists, qHTS cell viability counter screen (AID 1346977); note: nearly all actives have a fitted effect of over 50% in size; note: potency is the fitted concentration of half-maximal effect
Summary of the method: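 In each well, the PXR reporter HepG2 line was checked for viability: CellTiter-Fluor reagent added 23hr post-dosing, fluorescence read after 1hr incubation at 37C.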

[10] = Caspase-3/7 induction in CHO-K1 cells by small molecules, qHTS cell viability counter screen (AID 1346979); note: nearly all actives have a fitted effect of over 35% in size; note: potency is the fitted concentration of half-maximal effect
Summary of the method: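 Following a 5hr settling period, CHO-K1 cells at 1,500 per well received DMSO-dissolved compounds. Cell viability was quantified 16hr later by CellTiter-Fluor fluorescence, measured after 1hr with reagent at 37C.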

[11] = Caspase-3/7 induction in CHO-K1 cells by small molecules, qHTS assay (AID 1346980); note: nearly all actives have a fitted effect of over 15% in size
Summary of the method: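 Wild-type CHO-K1 cells exposed to compounds for 17hr at 37 C, 5% CO2. Caspase-3/7 activity then measured by Caspase-Glo 3/7 luminescence after 30min at room temperature.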

[12] = Caspase-3/7 induction in HepG2 cells by small molecules, qHTS cell viability counter screen (AID 1346981); note: nearly all actives have a fitted effect of over 30% in size; note: potency is the fitted concentration of half-maximal effect
Summary of the method: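 Wild-type HepG2 cells (2,000/well) were allowed to settle for 5 hr at 37 C, 5% CO2, then dosed with compounds in DMSO by pin transfer. After 16 hr at 37 C, CellTiter-Fluor was added and fluorescence read 1 hr later.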

[13] = qHTS assay to identify small molecule antagonists of the progesterone receptor (PR) signaling pathway - cell viability counter screen (AID 1346798); note: nearly all actives have a fitted effect of over 50% in size; note: potency is the fitted concentration of half-maximal effect
Summary of the method: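 In the same plates used for the beta-lactamase readout, cell viability of compound- and R5020-treated PR-UAS-bla HEK293T cells (16 hr, 37C) was assessed by CellTiter-Glo luminescence.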

[14] = qHTS assay to identify small molecule agonists of the progesterone receptor (PR) signaling pathway - cell viability counter screen (AID 1346799; calls by dose curve; note: nearly all actives have a fitted effect of over 45% in size; note: potency is the fitted concentration of half-maximal effect)
Summary of the method: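 Multiplexed viability read: CellTiter-Glo luminescence, 30 min RT, following LiveBLAzer FRET measurement on PR-UAS-bla HEK293T cells exposed to compounds 16 hr.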

[15] = qHTS assay to identify small molecule antagonists of the TGF-beta/Smad signaling pathway - cell viability counter screen (AID 1346824); note: nearly all actives have a fitted effect of over 50% in size
Summary of the method: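 SBE-bla HEK 293T cells, incubated overnight, then compound plus 0.25 ng/mL TGF-beta1 (stock added) for 5 hr at 37 C. Viability was read in the same wells by CellTiter-Glo luminescence after 30 min at room temperature.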

[16] = target: Thyrotropin-releasing hormone receptor (Homo sapiens) (UniProt P34981); experiment: qHTS assay to identify small molecule agonists of the thyrotropin-releasing hormone receptor (TRHR) signaling pathway (AID 1346891; calls by dose curve; note: series mostly up to about 58 µM)
Summary of the method: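 Readout was intracellular calcium fluorescence in TRHR-Hek293 cells. Cells were incubated 18 h, dye-loaded 2 h at 37 °C, and treated with compound in agonist mode.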

[17] = Caspase-3/7 induction in HepG2 cells by small molecules, qHTS assay (AID 1346978); note: nearly all actives have a fitted effect of over 15% in size
Summary of the method: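 Wild-type HepG2 cells, 2,000/well, settled 5 hr at 37 C and 5% CO2, then compound-treated for 17 hr; caspase-3/7 activity read by luminescent Caspase-Glo 3/7 after 30 min at room temperature.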

[18] = target: Nuclear receptor subfamily 1 group I member 2 (Homo sapiens) (UniProt O75469); experiment: Human pregnane X receptor (PXR) small molecule agonists, qHTS assay (AID 1346982); note: nearly all actives have a fitted effect of over 35% in size; note: potency is the fitted concentration of half-maximal effect
Summary of the method: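 PXR-Luc HepG2 cells (CYP3A4 promoter-driven luciferase) were seeded in medium with 5% charcoal-stripped FBS, left 5 hr at 37 C, then exposed to compounds in DMSO for 24 hr. Luminescence was read after ONE-Glo addition.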

[19] = target: Nuclear receptor subfamily 1 group I member 2 (Rattus norvegicus) (UniProt Q9R1A7); experiment: Rat pregnane X receptor (rPXR) activation by small molecules, qHTS assay (AID 1346983); details: rPXR luciferase reporter cells, One-Glo luminescence, 24 h; max activation: active compounds read high; note: nearly all actives have a fitted effect of over 20% in size
Summary of the method: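 Cell-based rPXR activation assay: rPXR cells, 2,000 per well, rested 5hr at 37 C, then exposed to compounds in DMSO for 24 hr at 37 C. Luciferase activity read by One-Glo luminescence after 30 min at room temperature.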

[20] = target: Nuclear receptor subfamily 1 group I member 2 (Homo sapiens) (UniProt O75469); experiment: Human pregnane X receptor (PXR) activation by small molecules, qHTS assay (AID 1346985); note: nearly all actives have a fitted effect of over 40% in size; note: potency is the fitted concentration of half-maximal effect
Summary of the method: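 DPX-2 cells (HepG2 co-transfected with a PXR response element and a CYP3A4-promoter luciferase construct) were seeded at 2,000 per well, rested 5 hr at 37C, then exposed to DMSO-dissolved compounds for 24 hr. Activation was read as luciferase luminescence.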

Thyrotropin receptor (Homo sapiens), sequence (P16473 whole entry, looked up): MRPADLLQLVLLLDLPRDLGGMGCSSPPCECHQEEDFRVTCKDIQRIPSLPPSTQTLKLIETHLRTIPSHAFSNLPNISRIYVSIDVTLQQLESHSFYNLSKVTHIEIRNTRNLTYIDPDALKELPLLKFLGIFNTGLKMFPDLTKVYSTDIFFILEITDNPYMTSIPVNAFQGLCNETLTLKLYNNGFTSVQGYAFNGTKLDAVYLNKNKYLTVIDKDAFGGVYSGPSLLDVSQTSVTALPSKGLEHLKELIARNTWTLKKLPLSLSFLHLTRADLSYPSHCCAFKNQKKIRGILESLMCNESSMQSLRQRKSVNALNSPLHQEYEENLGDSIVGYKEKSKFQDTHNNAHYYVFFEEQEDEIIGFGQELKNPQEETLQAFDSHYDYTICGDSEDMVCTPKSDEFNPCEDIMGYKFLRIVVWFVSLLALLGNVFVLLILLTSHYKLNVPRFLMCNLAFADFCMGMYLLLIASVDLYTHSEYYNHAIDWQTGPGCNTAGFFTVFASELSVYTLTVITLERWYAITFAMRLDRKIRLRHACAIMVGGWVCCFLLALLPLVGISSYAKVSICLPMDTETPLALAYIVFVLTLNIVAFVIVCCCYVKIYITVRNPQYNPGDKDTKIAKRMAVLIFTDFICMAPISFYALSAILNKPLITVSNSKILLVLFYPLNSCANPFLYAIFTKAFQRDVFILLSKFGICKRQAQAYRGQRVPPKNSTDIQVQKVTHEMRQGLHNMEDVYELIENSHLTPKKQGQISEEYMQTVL
Progesterone receptor (Homo sapiens), sequence (P06401 whole entry, looked up): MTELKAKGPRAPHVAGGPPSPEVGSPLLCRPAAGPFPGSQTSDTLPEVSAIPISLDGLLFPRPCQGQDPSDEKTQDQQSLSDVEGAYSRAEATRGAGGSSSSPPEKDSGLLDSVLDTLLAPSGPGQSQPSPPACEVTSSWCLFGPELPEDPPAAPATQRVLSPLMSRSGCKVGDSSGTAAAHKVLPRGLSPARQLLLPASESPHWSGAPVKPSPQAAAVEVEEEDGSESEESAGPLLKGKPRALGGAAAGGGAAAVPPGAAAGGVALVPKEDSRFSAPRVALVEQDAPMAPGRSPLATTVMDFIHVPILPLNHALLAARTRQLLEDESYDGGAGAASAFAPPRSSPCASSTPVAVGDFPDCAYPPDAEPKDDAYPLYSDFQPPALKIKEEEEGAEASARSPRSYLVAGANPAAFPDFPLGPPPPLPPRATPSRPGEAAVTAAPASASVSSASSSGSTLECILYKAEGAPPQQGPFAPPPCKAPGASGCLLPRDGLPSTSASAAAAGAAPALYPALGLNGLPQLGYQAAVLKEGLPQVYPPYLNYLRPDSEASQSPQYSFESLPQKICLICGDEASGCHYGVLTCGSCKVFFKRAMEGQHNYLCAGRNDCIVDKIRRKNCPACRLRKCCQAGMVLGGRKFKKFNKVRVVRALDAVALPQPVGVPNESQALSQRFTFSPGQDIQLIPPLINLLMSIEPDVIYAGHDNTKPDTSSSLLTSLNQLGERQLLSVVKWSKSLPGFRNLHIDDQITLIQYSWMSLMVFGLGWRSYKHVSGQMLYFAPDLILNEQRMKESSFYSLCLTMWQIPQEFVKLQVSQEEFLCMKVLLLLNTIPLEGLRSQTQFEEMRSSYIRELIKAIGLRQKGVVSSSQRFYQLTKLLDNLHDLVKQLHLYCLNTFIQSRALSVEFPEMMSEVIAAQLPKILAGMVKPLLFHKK
Nuclear receptor subfamily 1 group I member 2 (Rattus norvegicus), sequence (Q9R1A7 whole entry, looked up): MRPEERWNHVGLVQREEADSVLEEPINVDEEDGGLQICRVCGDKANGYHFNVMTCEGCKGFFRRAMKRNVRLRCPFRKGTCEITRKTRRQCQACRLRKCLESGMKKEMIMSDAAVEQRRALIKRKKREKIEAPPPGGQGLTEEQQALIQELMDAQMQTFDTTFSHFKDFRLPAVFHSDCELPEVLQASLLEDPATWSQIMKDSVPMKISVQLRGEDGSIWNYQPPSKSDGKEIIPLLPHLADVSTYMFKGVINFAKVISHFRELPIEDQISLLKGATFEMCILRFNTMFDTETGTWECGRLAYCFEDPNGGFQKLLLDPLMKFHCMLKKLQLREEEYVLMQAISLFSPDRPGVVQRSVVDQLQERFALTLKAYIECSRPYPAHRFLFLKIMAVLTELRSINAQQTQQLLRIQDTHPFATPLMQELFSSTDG
Nuclear receptor subfamily 1 group I member 2 (Homo sapiens), sequence (O75469 whole entry, looked up): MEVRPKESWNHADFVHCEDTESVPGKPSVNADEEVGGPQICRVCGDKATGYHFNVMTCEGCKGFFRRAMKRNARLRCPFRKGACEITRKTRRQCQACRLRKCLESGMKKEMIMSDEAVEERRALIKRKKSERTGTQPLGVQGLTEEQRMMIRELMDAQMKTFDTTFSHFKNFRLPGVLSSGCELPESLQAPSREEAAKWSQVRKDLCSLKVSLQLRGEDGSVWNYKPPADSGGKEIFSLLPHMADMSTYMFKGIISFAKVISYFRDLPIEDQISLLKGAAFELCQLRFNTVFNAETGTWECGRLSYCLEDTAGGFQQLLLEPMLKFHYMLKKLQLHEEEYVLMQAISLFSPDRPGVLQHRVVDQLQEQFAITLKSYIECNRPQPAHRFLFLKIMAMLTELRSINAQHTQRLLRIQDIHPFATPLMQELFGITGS
Thyrotropin-releasing hormone receptor (Homo sapiens), sequence (P34981 whole entry, looked up): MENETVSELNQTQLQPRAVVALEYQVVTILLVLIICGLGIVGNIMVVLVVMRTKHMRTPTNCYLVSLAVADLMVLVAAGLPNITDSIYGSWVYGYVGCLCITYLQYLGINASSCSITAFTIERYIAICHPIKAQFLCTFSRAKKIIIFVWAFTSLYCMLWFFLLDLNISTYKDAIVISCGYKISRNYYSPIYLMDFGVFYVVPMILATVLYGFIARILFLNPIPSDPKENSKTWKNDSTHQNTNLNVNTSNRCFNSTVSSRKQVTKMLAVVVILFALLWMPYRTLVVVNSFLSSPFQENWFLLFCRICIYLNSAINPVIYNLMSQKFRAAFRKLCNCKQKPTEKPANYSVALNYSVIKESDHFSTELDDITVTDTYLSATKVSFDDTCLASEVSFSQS

Row | SMILES | Potency [1] | Potency [2] | Potency [3] | Potency [4] | Potency [5] | Potency [6] | Potency [7] | outcome [8] | Potency [9] | Potency [10] | Potency [11] | Potency [12] | Potency [13] | Potency [14] | Potency [15] | Potency [16] | Potency [17] | Potency [18] | max activation [19] [%] | Potency [20]
1 | C=Cc1ccc(S(=O)(=O)O)cc1 | inactive | – | – | – | – | – | – | – | – | – | – | – | – | – | – | – | – | – | – | –
2 | CC(=O)N/N=C/c1ccc([N+](=O)[O-])o1 | inactive | – | – | – | – | – | – | – | – | – | – | – | – | – | – | – | – | – | – | –
3 | CCOC(=O)C1=C(C)NC(C)=C(C(=O)OC)C1c1cccc(Cl)c1Cl (stereo not given) | – | inactive | inactive | inactive | 3.76 µM (active) | inactive | inactive | inactive | inactive | 13.3 µM (active) | inactive | inactive | – | – | – | – | – | – | – | –
4 | CCOC(=O)c1ccc(OCCN2C[C@H](O)[C@@H](O)[C@H](O)[C@H]2CO)cc1 | – | inactive | inactive | inactive | – | inactive | inactive | inactive | inactive | inactive | inactive | inactive | inactive | inactive | inactive | inactive | inactive | – | – | –
5 | CCCCCCCC/C=C\CCCCCCCCO | – | inactive | inactive | inactive | – | inactive | inactive | – | inactive | inactive | inactive | inactive | inactive | inactive | inactive | inactive | inactive | 30.6 µM (active) | – | –
6 | CC(CO)CO | – | inactive | inactive | inactive | – | inactive | inactive | inactive | inactive | inactive | inactive | inactive | inactive | inactive | – | inactive | inactive | – | – | –
7 | CN1CCCC(n2nc(Cc3ccc(Cl)cc3)c3ccccc3c2=O)CC1 (stereo not given) | – | 26.6 µM (active) | 11.9 µM (active) | inactive | – | inactive | inactive | inactive | 13.3 µM (active) | – | inactive | 26.6 µM (active) | 26.6 µM (active) | 13.3 µM (active) | inactive | – | inactive | 5.31 µM (active) | -1.86 | 20 µM (active)
8 | Clc1ccc(Nc2nnc(Cc3ccncc3)c3ccccc23)cc1 | inactive | inactive | inactive | inactive | 26.6 µM (active) | inactive | inactive | – | – | – | inactive | – | – | – | inactive | – | inactive | 29.8 µM (active) | 1.3 | 3.98 µM (active)
9 | CC(=O)c1cc2ccccc2s1 | – | inactive | inactive | inactive | – | inactive | inactive | – | inactive | – | inactive | inactive | inactive | inactive | inactive | – | inactive | inactive | – | –
10 | O=c1[nH]c2ccc(Cl)cc2o1 | – | inactive | inactive | inactive | – | inactive | inactive | – | inactive | – | inactive | inactive | inactive | inactive | inactive | – | inactive | – | – | –
11 | CC[C@]1(O)C[C@H]2CN(CCc3c([nH]c4ccccc34)[C@@](C(=O)OC)(c3cc4c(cc3OC)N(C=O)[C@H]3[C@@](O)(C(=O)OC)[C@H](OC(C)=O)[C@]5(CC)C=CCN6CC[C@]43[C@@H]65)C2)C1 | – | inactive | inactive | inactive | – | inactive | inactive | inactive | – | – | inactive | – | – | – | – | inactive | – | – | – | 8.91 µM (active)
12 | CC(C)C=O | – | inactive | inactive | inactive | – | inactive | inactive | inactive | inactive | inactive | inactive | inactive | inactive | – | inactive | inactive | – | – | – | –
13 | CC(=O)c1ccc([N+](=O)[O-])cc1 | – | inactive | inactive | inactive | – | inactive | inactive | – | inactive | – | inactive | inactive | inactive | – | inactive | – | inactive | – | – | –
14 | CC(C)(c1ccccc1)c1ccccc1 | – | inactive | inactive | inactive | – | inactive | inactive | – | inactive | inactive | inactive | inactive | inactive | – | inactive | inactive | inactive | – | – | –
15 | CCCC(=O)C(=O)O | – | inactive | inactive | inactive | – | inactive | inactive | – | inactive | inactive | inactive | inactive | inactive | – | inactive | inactive | inactive | inactive | – | –
16 | Nc1cccc2c1CN(C1CCC(=O)NC1=O)C2=O (stereo not given) | – | inactive | inactive | inactive | – | inactive | inactive | inactive | – | – | inactive | inactive | inactive | inactive | inactive | inactive | inactive | inactive | -1 | inactive
17 | C=C(C)CCCC(C)CCO (stereo not given) | – | inactive | inactive | inactive | – | inactive | inactive | – | inactive | inactive | inactive | inactive | inactive | inactive | inactive | – | inactive | – | – | –
18 | CCCCCC[C@@H](O)C/C=C\CCCCCCCC(=O)O | – | inactive | inactive | inactive | inactive | inactive | inactive | inactive | inactive | – | inactive | inactive | – | – | inactive | inactive | inactive | inactive | – | –
19 | Cc1cscn1 | – | inactive | inactive | inactive | – | inactive | inactive | – | inactive | – | inactive | inactive | inactive | inactive | inactive | – | inactive | inactive | – | –
20 | CCC1(CO)COCOC1 | – | inactive | inactive | inactive | – | inactive | inactive | inactive | – | – | inactive | inactive | – | inactive | inactive | inactive | inactive | inactive | – | –
